Measured values reported in PubChem BioAssay AID677 (Vanderbilt High Throughput Screening Facility, 2007).
The campaign covered roughly 1,700 compounds. About 720 (42%) were called active.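 Rule for the calls: active = calcium response below the same-plate mean of wells given acetylcholine alone at its 80%-effect dose, minus 3 SD; inactive = the rest.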 So high a share suggests a set chosen from earlier hits. These entries were drawn from the full list.

Biological target: Muscarinic acetylcholine receptor M1 (Rattus norvegicus) (UniProt P08482)
Sequence (P08482 whole entry, looked up): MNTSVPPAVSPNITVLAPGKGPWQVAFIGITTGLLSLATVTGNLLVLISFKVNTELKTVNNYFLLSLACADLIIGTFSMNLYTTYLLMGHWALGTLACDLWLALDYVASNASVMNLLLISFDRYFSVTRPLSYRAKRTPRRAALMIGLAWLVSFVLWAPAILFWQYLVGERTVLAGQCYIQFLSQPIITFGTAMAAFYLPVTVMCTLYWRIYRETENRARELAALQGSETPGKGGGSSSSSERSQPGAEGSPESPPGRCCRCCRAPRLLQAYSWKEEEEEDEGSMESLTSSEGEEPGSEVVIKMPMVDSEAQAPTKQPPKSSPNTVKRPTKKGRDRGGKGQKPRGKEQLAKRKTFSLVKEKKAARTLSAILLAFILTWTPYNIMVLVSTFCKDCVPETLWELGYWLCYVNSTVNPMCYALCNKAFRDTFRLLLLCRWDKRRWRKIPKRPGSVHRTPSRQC
Test: blockers of ACh-evoked M1 calcium signal – CHO cells, Fluo-4 calcium, duplicate, confirmation (AID 677);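 note: raw fluorescence intensity difference in arbitrary instrument units and not normalized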
Settings: ACh EC80 antagonism, at 10 µM, hits give low values

Calcium response (max-min fluorescence), active:
Cc1ccccc1C(OCC(O)CN1CCCCC1CCO)c1ccccc1 (stereo not given) 337, CCN1CCN(c2c(Cl)cccc2NC(=O)c2ccc(Br)o2)CC1 179, O=C(Cc1cccs1)N1CCCC(c2nc(-c3ccc(S(=O)(=O)N4CCCC4)cc3)no2)C1 (stereo not given) 457, Cc1nc2c(-c3ccc(F)cc3)c(C)nn2c(C)c1CCC(=O)N1CCN(c2ccccn2)CC1 512, Cc1cccc(N2CCN(Cc3c(C)n(C)n(-c4ccccc4)c3=O)CC2)c1C 413, Cc1ccsc1-c1nc(CSCC(=O)NCCN2CCCC2)c(C)o1 379, Cc1ccc(-c2noc(CCC(=O)Nc3ccccc3N3CCN(C)CC3)n2)cc1 535, CCn1c(=N)n(CC(=O)c2cccc(OC)c2)c2ccccc21 447, CCCCN(C)C(=O)c1ccc2c(c1)N(CC)C(=O)c1ccccc1S2(=O)=O 320, CCn1c(=O)cc(OCC(=O)NCCCN2CCN(c3cccc(Cl)c3)CC2)c2ccccc21 499, O=C(C(NS(=O)(=O)c1cccc2nsnc12)c1ccccc1)N1CCN(c2ccccn2)CC1 (stereo not given) 430, O=C(NCCCN1CCCCCC1)C1CC(=O)N(C2CCCC2)C1 (stereo not given) 430, CN1CCN(c2ccc(NC(=O)COc3ccc(Cl)cc3Cl)cc2)CC1 339, CCOC(=O)Nc1ccc2c(c1)N(C(=O)CN1CCN3CCCC3C1)c1ccccc1CC2 (stereo not given) 476, O=C(C(c1ccccc1)c1ccccc1)N1CCN(CC(O)COc2ccccc2)CC1 (stereo not given) 490, CN(C)CCOC(=O)C(c1ccccc1)C1(O)CCCC1 (stereo not given) 17.7, CCOC(=O)N1CCN(C(=O)C2CCN(c3ncnc4c3sc3cccc(F)c34)CC2)CC1 468, CCOC(=O)N1CCN(C(=O)C2CCCN(c3ncnc4c3sc3cccc(F)c34)C2)CC1 (stereo not given) 126, CCOC(=O)C1=C(CC)Nc2ccccc2N=C1NC(=O)c1cccc(S(=O)(=O)N2CCCC2)c1 466, COC(CCN(C)C)(c1ccccc1)c1ccccc1 226, CCC(C(=O)OCCN(CC)CC)c1ccccc1 (stereo not given) 24, CCCCOc1ccc(C(C)(O)CCN2CCOCC2)cc1 (stereo not given) 448, CCN(CCCCOC(=O)c1ccc(OC)c(OC)c1)C(C)Cc1ccc(OC)cc1 (stereo not given) 18.8, CC1(C)CN=C(N2CCN(c3ncnc4sc5c(c34)CCCC5)CC2)S1 344, O=C(CCCN1C(=O)CSc2ncccc21)N1CCN(c2cccc(C(F)(F)F)c2)CC1 462, O=C1NC(Nc2nc3ccccc3s2)(C(F)(F)F)C(=O)N1C1CCCCC1 (stereo not given) 339, CSc1nnc2c(n1)OC(c1ccsc1)N(C(C)=O)c1ccccc1-2 (stereo not given) 250, Cc1nc2ccccc2c2oc(C(=O)NCCCN3CCC(C)CC3)cc12 498, CCOC(=O)c1[nH]c2ccc(OC)cc2c1NC(=O)CCN1CCN(Cc2ccccc2)CC1 218, Cn1c(CCN2CCCCCC2)nc2cc(NC(=O)Nc3ccccc3)ccc21 252, O=C(c1ccc(-n2cnnn2)cc1)N1CCN(C(c2ccccc2)c2ccccc2)CC1 100, CC12CN(Cc3ccccc3)CC(C)(CN(Cc3ccccc3)C1)C2=NO 113, CCOC(=O)C1CCN(Cc2coc3ccc(Cl)cc3c2=O)CC1 351, CC(C)(C)n1nnnc1C(c1cccs1)N(Cc1cccnc1)CC1CCCO1 (stereo not given) 380, O=S(=O)(c1ccc(OCC(O)CN2CCN(c3ccccc3Cl)CC2)cc1)N1CCOCC1 (stereo not given) 515, c1ccc(-c2cc(-c3nnc4sc(-c5ccccn5)nn34)[nH]n2)cc1 437

Calcium response (max-min fluorescence), inactive:
COc1ccc(CCn2c(=N)c(C(=O)NCc3ccco3)cc3c(=O)n4cccc(C)c4nc32)cc1 489, C=CCSc1nc2ccccc2[nH]1 649, O=C(CCN1C(=O)COc2ccccc21)NCCCN1CCN(c2ccc(F)cc2)CC1 484, COc1ccc(-c2noc(CN(C)S(=O)(=O)c3ccc(C)cc3)n2)cc1 520, COc1cccc2sc(Nc3nc(C)c(C(C)=O)s3)nc12 507, O=C(c1ccco1)N1CCN=C1SCc1cccc(Cl)c1 602, COCCn1c(SCC(=O)Nc2cc(Cl)ccc2OC)nc2c(c1=O)SC(C)C2 (stereo not given) 596, CN1CCN(CC(=O)Nc2sc3c(c2C#N)CCC(C(C)(C)C)C3)CC1 (stereo not given) 551, Cc1c(C)c2cc3c4c(oc3c(C)c2oc1=O)CCCC4 548, C=CCn1c(=S)[nH]c2nc3c(cc2c1=O)COC(C)(C)C3 521, O=S(=O)(CCc1nc2ccccc2o1)c1ccc(Cl)cc1 608, CCOC(=O)c1c(NC(=O)CSc2nnc(CN3CCOCC3)n2C)sc2c1CCCC2 535, CCOC(=O)N1CCN(CC(=O)Nc2cc(C)nn2-c2nc3ccccc3s2)CC1 645, O=C(Nc1ccncc1)c1c(F)cccc1F 653, COCCN(C(=O)CCC(=O)Nc1ccccn1)C(C(=O)NCCC(C)C)c1ccc(OC)cc1 (stereo not given) 575, COc1cc(Cl)c(C)cc1NC(=O)CSc1nnc(-c2ccco2)n1CC(C)C 533, C=C(C)Cn1c(N2CCCC2)nc2c1c(=O)[nH]c(=O)n2C 505, COC(=O)c1ccc(NC(=O)CN(c2ccc(C)cc2)S(=O)(=O)c2c(C)n[nH]c2C)cc1 538, CCOC(=O)N1CCN(S(=O)(=O)c2cc(Br)cc3c2N(C(=O)C2CC2)CC3)CC1 646, CCCCCOC(=O)NCCOC(=O)Nc1ccc(C(=O)OCC)cc1 655, COC(=O)c1ccc(C2C3=C(Nc4nnnn42)c2ccccc2OC3)cc1 (stereo not given) 596, COc1ccc(S(=O)(=O)Nc2ccc3c(c2)OCO3)cc1Cl 516, CC1=Nn2c(nnc2-c2ccccc2)SC1 675, O=C(NC1=NCCS1)c1ccc(Cl)s1 680, CCCCN(CCCC)C(=O)CCS(=O)(=O)c1ccc2c(c1)n(C)c(=O)c(=O)n2C 581, COc1cc(OC)c(C(=O)NC2CC(C)(C)NC(C)(C)C2)cc1OC 510, CC1CCCC(C)N1CCCNC(=O)c1cc2c(=O)n(C)c3ccccc3c2n1C (stereo not given) 487, COc1ccccc1OCCOc1ccc(/C=N/n2cnnc2)cc1 587, CCC1(C)Cc2c(sc3nc4n(c(=O)c23)CCCS4)CO1 (stereo not given) 471, COc1ccc(-c2nnn(Cc3nc(N)nc(N4CCCCC4)n3)n2)cc1 539, COc1cccc(OCCOc2cccc(/C=N/n3cnnc3)c2)c1 588, CN(C)[C@@H]1C(=O)C(C(N)=O)=C(O)[C@@]2(O)C(=O)C3=C(O)c4c(O)ccc(Cl)c4[C@@H](O)[C@H]3C[C@@H]12 610, CCC(C)(NC(=O)c1ccccn1)C(=O)NC1CCCCC1 (stereo not given) 623, CCN1C(=O)/C(=C2\SC(N3CCCCC3)=NC2=O)c2ccccc21 460, O=C(c1ccc(S(=O)(=O)N2CCOCC2)cc1)N1CCN(c2ccccc2)CC1 556, CC1(C)Cc2c(sc3nc4n(c(=N)c23)CCCCC4)CO1 398, CCC(=O)c1ccc(OCC(O)CN2CCN(c3cccc(C(F)(F)F)c3)CC2)cc1 (stereo not given) 531, Cc1cc(C)n(-c2nc(SCC(=O)N3CCCC3)c3c4c(sc3n2)CCCC4)n1 466, CCC/C(O)=C1\C(=O)CC(C)(C)CC1=Nc1ccccc1OC 647, Cc1ccc(-c2csc3nnc(SCC(=O)NCc4ccco4)n23)cc1 620, O=C(NCC(F)(F)F)Nc1nnc(C(F)(F)F)s1 552, CCOC(=O)c1c(-c2ccc(C)cc2C)csc1NC(=O)CSc1nnnn1C 519, N#CC(C(=O)c1ccc(S(=O)(=O)N2CCCCCC2)cc1)c1nc2ccccc2[nH]1 (stereo not given) 689, CCOc1ccccc1C(=O)NCCCn1ccnc1 665
